Laboratory results reported in PubChem BioAssay.
For some assays here: Results with a measured potency or affinity are listed apart. The source made the active and inactive calls.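 How the source made its calls, unless noted: active means primary screen hit whose calcium fluorescence ratio, in both repeats, exceeds the weak agonist control mean by 3 SD; inactive means the rest.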

Experiments:
[1] = test system: TRPC4 beta (transient receptor potential cation channel C4), mouse; assay: activators of mouse TRPC4 channel, confirmation, cell-based, Fluo4 calcium, HEK293 TRPC4beta/mu-opioid, duplicates, 10 µM (AID 2426;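 active means fluorescence ratio normalized to control raised more than 50% in primary screen plus both repeat runs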); conditions: Fluo4 calcium fluorescence, at 10 µM; hits give high values
[2] = test system: transient receptor potential cation channel C4 beta (TRPC4), mouse; assay: activators of mouse TRPC4 channel, confirmation, cell-based, second round, Fluo4, HEK293 TRPC4beta/mu-opioid, 1 µM (AID 2461;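 active means primary screen active and over 50% activation in each of two duplicate runs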); conditions: Fluo4 calcium fluorescence, at 1 µM; hits give high values
[3] = test system: TRPC4 (transient receptor potential cation channel C4 beta), mouse; assay: positive allosteric modulators of mouse TRPC4, confirmation, cell-based, second round, Fluo-4, HEK293 TRPC4beta/mu-opioid, 1 µM (AID 2554;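 active means primary screen hit whose fluorescence ratio, in both repeats, exceeds the weak agonist control mean by 3 SD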); conditions: DAMGO EC20, Fluo-4 calcium flux, at 1 µM; hits give high values
[4] = test system: TRPC4 beta (transient receptor potential cation channel C4), mouse; assay: positive allosteric modulators of mouse TRPC4, confirmation, cell-based, Fluo-4, HEK293 TRPC4beta/mu-opioid (AID 2555); conditions: DAMGO EC20, Fluo-4 calcium flux, at 10 µM; hits give high values
[5] = molecular target: Short transient receptor potential channel 4 (Mus musculus) (UniProt Q9QUQ5); assay: inhibitors of mouse TRPC4 channel, confirmation, cell-based, Fluo4, HEK293 TRPC4beta/mu-opioid (AID 2636;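 active means calcium signal cut by more than 3 SD below the full-agonist control yet still positive, in both repeats and the earlier primary screen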); conditions: DAMGO, Fluo4 calcium flux, at 10 µM; hits give high values
Sequence of Short transient receptor potential channel 4 (Mus musculus) (Q9QUQ5 whole entry, looked up): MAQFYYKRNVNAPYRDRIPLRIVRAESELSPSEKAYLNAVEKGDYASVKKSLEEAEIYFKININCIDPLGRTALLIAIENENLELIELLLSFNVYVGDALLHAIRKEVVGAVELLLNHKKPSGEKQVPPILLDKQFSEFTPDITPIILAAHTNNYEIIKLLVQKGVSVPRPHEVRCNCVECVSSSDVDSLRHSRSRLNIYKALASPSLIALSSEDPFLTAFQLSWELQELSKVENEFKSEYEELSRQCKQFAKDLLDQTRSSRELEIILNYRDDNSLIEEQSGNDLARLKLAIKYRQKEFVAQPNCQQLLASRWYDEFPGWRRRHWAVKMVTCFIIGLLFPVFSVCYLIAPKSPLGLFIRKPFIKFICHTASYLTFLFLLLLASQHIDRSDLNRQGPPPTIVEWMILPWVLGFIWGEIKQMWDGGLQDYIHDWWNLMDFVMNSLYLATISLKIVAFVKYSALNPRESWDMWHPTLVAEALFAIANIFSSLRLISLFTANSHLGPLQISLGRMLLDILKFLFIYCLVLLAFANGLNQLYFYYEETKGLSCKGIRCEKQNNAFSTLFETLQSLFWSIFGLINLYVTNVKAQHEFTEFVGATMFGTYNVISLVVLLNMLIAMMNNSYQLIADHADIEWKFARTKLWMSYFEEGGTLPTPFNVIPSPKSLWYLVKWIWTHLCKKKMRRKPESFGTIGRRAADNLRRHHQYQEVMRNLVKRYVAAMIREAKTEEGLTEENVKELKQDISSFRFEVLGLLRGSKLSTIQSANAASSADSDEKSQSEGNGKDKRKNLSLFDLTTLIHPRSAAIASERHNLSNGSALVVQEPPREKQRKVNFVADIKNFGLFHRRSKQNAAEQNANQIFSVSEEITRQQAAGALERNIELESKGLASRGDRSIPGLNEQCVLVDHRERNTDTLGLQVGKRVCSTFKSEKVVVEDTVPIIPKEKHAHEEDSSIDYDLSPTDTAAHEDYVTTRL

[6] = molecular target: Short transient receptor potential channel 4 (Mus musculus) (UniProt Q9QUQ5); assay: inhibitors of mouse TRPC4 channel, confirmation, cell-based, second round, Fluo4, HEK293 TRPC4beta/mu-opioid, 1 µM (AID 2637;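 active means calcium signal ratio cut to more than 3 SD under the fully stimulated control mean yet still positive, in both repeats and the primary screen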); conditions: Fluo4 calcium flux, DAMGO, at 1 µM; hits give high values
[7] = molecular target: Short transient receptor potential channel 4 (Mus musculus) (UniProt Q9QUQ5); assay: mouse TRPC4 channel activators, dose response, cell-based, HEK293 TRPC4/mu-opioid, Fluo-4 calcium (AID 434937;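 active means primary screen activator hit with a dose response curve and TRPC4 channel activation at any tested dose; inactive means no activation, no dose response, or not a primary hit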)
[8] = molecular target: Short transient receptor potential channel 4 (Mus musculus) (UniProt Q9QUQ5); assay: TRPC4 positive allosteric modulators, dose response, cell-based, HEK293 TRPC4/mu-opioid, Fluo-4 calcium, EC20 DAMGO (AID 434941;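 active means earlier screen potentiator hit that boosts the TRPC4 ion channel at some dose, with a dose response; inactive means no potentiation, no dose response, or not a prior hit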;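 further: calcium entry triggered by an EC20 dose of DAMGO at the co-expressed mu-opioid receptor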)
[9] = molecular target: Short transient receptor potential channel 4 (Mus musculus) (UniProt Q9QUQ5); assay: mouse TRPC4 channel inhibitors, dose response, cell-based, HEK293 TRPC4/mu-opioid, Fluo-4 calcium (AID 434942;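 active means primary screen inhibitor hit that blocks the TRPC4 channel at some tested dose, yielding a dose curve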)
[10] = molecular target: Short transient receptor potential channel 6 (Mus musculus) (UniProt Q61143); assay: inhibition of mouse TRPC6 channel, confirmation, selectivity assay for TRPC4 inhibitor project, cell-based, HEK293, membrane potential dye, duplicate (AID 434948;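 active means active in primary screen and both duplicates, each dropping signal beyond three positive-control SD with fluorescence still positive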); conditions: HEK293 TRPC6, membrane potential dye fluorescence, at 10 µM, stimulated with maximal-effect acetylcholine; hits give high values
Sequence of Short transient receptor potential channel 6 (Mus musculus) (Q61143 whole entry, looked up): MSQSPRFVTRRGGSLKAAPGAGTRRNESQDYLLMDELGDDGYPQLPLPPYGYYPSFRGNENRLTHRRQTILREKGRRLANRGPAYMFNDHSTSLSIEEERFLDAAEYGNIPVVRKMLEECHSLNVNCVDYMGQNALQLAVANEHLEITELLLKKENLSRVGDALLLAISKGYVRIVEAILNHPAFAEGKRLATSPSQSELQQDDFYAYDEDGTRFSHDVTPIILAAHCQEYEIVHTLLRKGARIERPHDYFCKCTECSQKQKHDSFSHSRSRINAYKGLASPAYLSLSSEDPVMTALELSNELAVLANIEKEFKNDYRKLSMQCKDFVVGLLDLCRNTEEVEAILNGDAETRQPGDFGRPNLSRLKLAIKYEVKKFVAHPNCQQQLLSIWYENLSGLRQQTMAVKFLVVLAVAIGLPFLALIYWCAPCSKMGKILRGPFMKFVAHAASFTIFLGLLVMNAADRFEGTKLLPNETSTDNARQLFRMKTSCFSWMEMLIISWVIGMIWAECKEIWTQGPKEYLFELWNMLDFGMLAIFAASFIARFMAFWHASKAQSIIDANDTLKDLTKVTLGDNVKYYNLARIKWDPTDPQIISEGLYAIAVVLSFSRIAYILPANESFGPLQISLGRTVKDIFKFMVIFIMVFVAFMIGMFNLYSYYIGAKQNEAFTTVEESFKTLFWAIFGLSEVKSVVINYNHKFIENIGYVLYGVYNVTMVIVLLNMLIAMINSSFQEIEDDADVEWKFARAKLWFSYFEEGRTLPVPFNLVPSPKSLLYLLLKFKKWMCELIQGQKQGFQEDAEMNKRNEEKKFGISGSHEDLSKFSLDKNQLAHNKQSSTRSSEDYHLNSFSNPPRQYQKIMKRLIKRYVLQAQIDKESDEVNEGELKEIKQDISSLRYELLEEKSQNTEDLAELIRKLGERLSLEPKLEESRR

[11] = molecular target: Short transient receptor potential channel 6 (Mus musculus) (UniProt Q61143); assay: activation of mouse TRPC6 channel, confirmation, selectivity assay for TRPC4 activator project, cell-based, HEK293, membrane potential dye, duplicate (AID 434950;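 active means membrane potential signal rise above negative control mean plus 3 SD in both duplicates, also active in the earlier TRPC4 screen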); conditions: HEK293 TRPC6, membrane potential fluorescence, at 10 µM; hits give high values
[12] = molecular target: Short transient receptor potential channel 6 (Mus musculus) (UniProt Q61143); assay: TRPC6 potentiation by TRPC4 potentiator hits, confirmation, selectivity assay for TRPC4 potentiator project, HEK293 cells, membrane potential dye, duplicate (AID 434952;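 active means compound raising the membrane signal above positive-control mean plus 3 SD in both repeats, and a primary screen hit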); conditions: HEK293 TRPC6, membrane potential dye fluorescence, at 10 µM, maximal acetylcholine added after compound; hits give high values
[13] = molecular target: Short transient receptor potential channel 4 (Mus musculus) (UniProt Q9QUQ5); assay: calcium flux activators in TRPC4/5HT1a cells, counter-screen for TRPC4 activator project, cell-based, second counter screen, HEK293 TRPC4/5HT1a, Fluo-4 (AID 434977;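 active means calcium signal rise above buffer-control mean plus 5 SD in both duplicates, and also a hit in the primary screen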); conditions: Fluo-4 calcium flux, at 10 µM; hits give high values
[14] = calcium flux inhibitors in TRPC4/5HT1a cells, confirmation, counter-screen for TRPC4 inhibitor project, cell-based, second counter screen, HEK293 TRPC4/5HT1a, Fluo-4 (AID 434978;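 active means primary screen active whose calcium signal fell more than 3 SD beyond the full-serotonin control mean in both duplicate plates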;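 further: serotonin given first at submaximal then at maximal dose after compound preincubation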); conditions: Fluo-4 calcium flux, at 10 µM, serotonin added to trigger calcium flux; hits give high values
[15] = test system: TRPC4 (mouse), co-expressed with 5HT1a in HEK293; assay: calcium flux potentiators in TRPC4/5HT1a cells, confirmation, counter-screen for TRPC4 potentiator project, cell-based, second counter screen, HEK293 TRPC4/5HT1a, Fluo-4 (AID 434979;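 active means signal rise over 3 SD above mean of control wells given weak agonist, in both repeats and first screen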); conditions: Fluo-4 calcium flux, at 10 µM, serotonin added at its EC20 dose; hits give high values
[16] = calcium flux activation in mu-opioid HEK293 cells, confirmation, counter-screen for TRPC4 activator project, cell-based, HEK293 mu-opioid receptor line (AID 449723;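 active means hit in primary screen, with calcium signal over 5 SD above buffer well mean in both duplicates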;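 further: counter screen cells carry the mu-opioid receptor alone and lack TRPC4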); conditions: Fluo-4 calcium fluorescence, at 10 µM; hits give high values
[17] = calcium flux enhancement in mu-opioid HEK293 cells, confirmation, counter-screen for TRPC4 allosteric potentiator project, cell-based, HEK293 mu-opioid receptor line (AID 449724;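 active means calcium signal rise more than 3 SD above the low-dose agonist control mean, in both duplicate plates and the primary screen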); conditions: Fluo-4 calcium flux, at 10 µM, compound added before EC20 DAMGO stimulus; hits give high values
[18] = thallium flux activation in parental CHO cells, counter-screen for KCNQ1 potentiator project (AID 493006;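 active means duplicate-averaged activation above buffer control mean plus 5 SD of those controls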;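 on activation: fluorescence ratio of max minus min over baseline after K+ and Tl+ depolarization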); conditions: parental CHO-K1 cells, FluxOR thallium flux, at 10 µM; hits give high values
[19] = molecular target: Potassium voltage-gated channel subfamily KQT member 1 (Homo sapiens) (UniProt P51787); assay: KCNQ1 potassium channel potentiators, confirmation, FluxOR thallium flux, CHO cells, duplicates (AID 493007;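 active means potentiation averaged over duplicate wells exceeding buffer-only control mean by more than 3 SD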;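 on outcome: cells depolarized by a potassium plus thallium sulfate stimulus after compound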;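 on potentiation: 0% = buffer-only wells and 100% = R-L3 activator control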); conditions: KCNQ1 cell line, FluxOR thallium flux fluorescence, at 10 µM; hits give high values, % of reference activator effect, buffer zero
Sequence of Potassium voltage-gated channel subfamily KQT member 1 (Homo sapiens) (P51787 whole entry, looked up): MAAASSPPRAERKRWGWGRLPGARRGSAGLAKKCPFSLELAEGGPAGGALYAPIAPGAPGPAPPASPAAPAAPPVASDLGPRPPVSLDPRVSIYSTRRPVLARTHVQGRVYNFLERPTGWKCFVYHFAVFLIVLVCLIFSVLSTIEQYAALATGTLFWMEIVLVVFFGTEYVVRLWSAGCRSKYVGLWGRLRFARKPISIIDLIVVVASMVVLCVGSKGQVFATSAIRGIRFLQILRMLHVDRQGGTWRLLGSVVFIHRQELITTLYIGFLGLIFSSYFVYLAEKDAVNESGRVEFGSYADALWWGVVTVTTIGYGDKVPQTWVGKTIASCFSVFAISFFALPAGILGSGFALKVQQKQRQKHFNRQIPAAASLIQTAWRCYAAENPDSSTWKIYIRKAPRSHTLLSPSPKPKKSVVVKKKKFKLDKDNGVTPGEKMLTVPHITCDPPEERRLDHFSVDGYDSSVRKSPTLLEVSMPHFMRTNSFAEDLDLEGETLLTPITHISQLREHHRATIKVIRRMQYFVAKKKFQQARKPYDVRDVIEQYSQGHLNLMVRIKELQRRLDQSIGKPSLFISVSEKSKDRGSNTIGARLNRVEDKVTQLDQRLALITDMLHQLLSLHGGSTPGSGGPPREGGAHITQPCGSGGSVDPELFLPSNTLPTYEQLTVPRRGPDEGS

[20] = molecular target: Potassium voltage-gated channel subfamily KQT member 2 (Rattus norvegicus) (UniProt O88943); assay: rat KCNQ2 channel potentiation, selectivity assay for KCNQ1 potentiator project, KCNQ2-CHO-K1 cells (AID 493009;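 active means mean duplicate potentiation above the buffer control mean plus 5 SD of buffer wells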;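 further: assay conditions were tuned for KCNQ1 rather than KCNQ2 modulators; signal is max minus min fluorescence divided by baseline after thallium stimulus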); conditions: FluxOR thallium flux fluorescence, at 10 µM; hits give high values, scaled: buffer 0, activator control 100
Sequence of Potassium voltage-gated channel subfamily KQT member 2 (Rattus norvegicus) (O88943 whole entry, looked up): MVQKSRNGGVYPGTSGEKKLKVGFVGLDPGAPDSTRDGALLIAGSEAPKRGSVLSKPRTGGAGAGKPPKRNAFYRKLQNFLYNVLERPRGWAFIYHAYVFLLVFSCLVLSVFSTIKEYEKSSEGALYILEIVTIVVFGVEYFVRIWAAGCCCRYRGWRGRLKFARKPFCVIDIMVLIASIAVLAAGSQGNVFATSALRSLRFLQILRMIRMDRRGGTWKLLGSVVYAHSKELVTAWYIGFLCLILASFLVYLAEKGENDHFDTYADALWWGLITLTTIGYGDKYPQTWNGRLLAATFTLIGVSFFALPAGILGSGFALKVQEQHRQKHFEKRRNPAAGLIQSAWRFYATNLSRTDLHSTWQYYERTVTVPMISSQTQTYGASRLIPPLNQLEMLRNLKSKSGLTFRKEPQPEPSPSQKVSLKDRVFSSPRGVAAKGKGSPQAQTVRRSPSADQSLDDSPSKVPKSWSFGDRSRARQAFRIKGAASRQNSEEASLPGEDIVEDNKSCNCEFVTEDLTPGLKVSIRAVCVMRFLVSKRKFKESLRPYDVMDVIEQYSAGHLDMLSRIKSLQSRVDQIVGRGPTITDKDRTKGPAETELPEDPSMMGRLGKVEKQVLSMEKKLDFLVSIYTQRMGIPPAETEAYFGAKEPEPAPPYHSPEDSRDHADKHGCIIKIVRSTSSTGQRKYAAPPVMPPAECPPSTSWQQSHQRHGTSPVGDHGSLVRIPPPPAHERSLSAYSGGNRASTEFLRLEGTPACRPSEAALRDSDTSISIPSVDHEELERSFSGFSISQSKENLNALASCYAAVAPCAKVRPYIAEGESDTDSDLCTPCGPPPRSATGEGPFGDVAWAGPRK

Cc1nn(-c2cc(C(F)(F)F)ccc2Cl)c2nc(C(Cl)(Cl)Cl)[nH]c(=O)c12
active: activation [18] 191% | potentiation [19] 52.5% | potentiation [20] 218%
inactive: outcome [1] | outcome [2] | outcome [3] | outcome [4] | outcome [5] | outcome [6] | outcome [7] | outcome [8] | outcome [9] | outcome [10] | outcome [11] | outcome [12] | outcome [13] | outcome [14] | outcome [15] | outcome [16] | outcome [17]

CC(C)NS(=O)(=O)c1ccc(NC(=O)C(C)Oc2ccc(C(=O)c3ccccc3)cc2)cc1 (stereo not given)
inactive: outcome [1] | outcome [2] | outcome [3] | outcome [5] | outcome [6] | outcome [7] | outcome [8] | outcome [9] | outcome [10] | outcome [11] | outcome [12] | outcome [13] | outcome [14] | outcome [16] | outcome [17] | outcome [18] | outcome [19] | outcome [20]
active: potentiation [4] 36% | potentiation [15] 30.1%

CC1=NN(C(=O)COc2ccc(C)c(C)c2)C(O)(c2ccc(Cl)cc2)C1 (stereo not given)
inactive: outcome [1] | outcome [2] | outcome [3] | outcome [4] | outcome [5] | outcome [6] | outcome [7] | outcome [8] | outcome [9] | outcome [10] | outcome [11] | outcome [12] | outcome [13] | outcome [14] | outcome [15] | outcome [16] | outcome [17]

CN(C)CCCN(C(=O)CCc1ccccc1)c1nc2ccc(F)cc2s1
inactive: outcome [1] | outcome [2] | outcome [3] | outcome [4] | outcome [5] | outcome [6] | outcome [7] | outcome [8] | outcome [9] | outcome [10] | outcome [11] | outcome [12] | outcome [13] | outcome [14] | outcome [15] | outcome [16] | outcome [17] | outcome [18] | outcome [19] | outcome [20]

CCC(=O)c1ccc(N2CCN(C(=O)c3ccccc3Br)CC2)c(F)c1
active: potentiation [15] 19.2%
inactive: outcome [1] | outcome [2] | outcome [3] | outcome [4] | outcome [5] | outcome [6] | outcome [7] | outcome [8] | outcome [9] | outcome [10] | outcome [11] | outcome [12] | outcome [13] | outcome [14] | outcome [16] | outcome [17]

Cc1cc(C)c2c(=O)n(CC(=O)Nc3cccc(Cl)c3C)sc2n1
active: potentiation [4] 14% | potentiation [15] 9.63%
inactive: outcome [1] | outcome [2] | outcome [3] | outcome [5] | outcome [6] | outcome [7] | outcome [8] | outcome [9] | outcome [10] | outcome [11] | outcome [12] | outcome [13] | outcome [14] | outcome [16] | outcome [17] | outcome [18] | outcome [19] | outcome [20]

CCc1ccc(Nc2n[n+](-c3ccccc3)c(/C=C/c3ccccc3)s2)cc1
inactive: outcome [1] | outcome [2] | outcome [3] | outcome [5] | outcome [6] | outcome [7] | outcome [8] | outcome [9] | outcome [10] | outcome [11] | outcome [12] | outcome [13] | outcome [14] | outcome [16] | outcome [17]
active: potentiation [4] 14% | potentiation [15] 14.8%

COc1ccc(NS(=O)(=O)c2csc(C(N)=O)c2)cc1OC
active: potentiation [15] 12.9%
inactive: outcome [1] | outcome [2] | outcome [3] | outcome [4] | outcome [5] | outcome [6] | outcome [7] | outcome [8] | outcome [9] | outcome [10] | outcome [11] | outcome [12] | outcome [13] | outcome [14] | outcome [16] | outcome [17]

CN(C)S(=O)(=O)N1CCC(CCCC2CCN(S(=O)(=O)N(C)C)CC2)CC1
active: potentiation [4] 11% | potentiation [15] 8.71% | activation [18] 228% | potentiation [19] 99.5% | potentiation [20] 288%
inactive: outcome [1] | outcome [2] | outcome [3] | outcome [5] | outcome [6] | outcome [7] | outcome [8] | outcome [9] | outcome [10] | outcome [11] | outcome [12] | outcome [13] | outcome [14] | outcome [16] | outcome [17]

COc1cc(NC(=O)CSc2ncnc3sc4c(c23)CCC(C)C4)c(C(=O)O)cc1OC (stereo not given)
active: inhibition [5] 91% | activation [18] 450% | potentiation [19] 297% | potentiation [20] 506%
inactive: outcome [1] | outcome [2] | outcome [3] | outcome [4] | outcome [6] | outcome [7] | outcome [8] | outcome [9] | outcome [10] | outcome [11] | outcome [12] | outcome [13] | outcome [14] | outcome [15] | outcome [16] | outcome [17]

Cc1ccc2c(c1)C1CN(C)CCC1N2C(=S)NC(=O)c1ccc(Br)cc1 (stereo not given)
active: potentiation [4] 15% | potentiation [15] 23.8% | activation [18] 170% | potentiation [19] 41% | potentiation [20] 200%
inactive: outcome [1] | outcome [2] | outcome [3] | outcome [5] | outcome [6] | outcome [7] | outcome [8] | outcome [9] | outcome [10] | outcome [11] | outcome [12] | outcome [13] | outcome [14] | outcome [16] | outcome [17]

O=C1C=CC(=O)N1CCNc1ncc(C(F)(F)F)cc1Cl
inactive: outcome [1] | outcome [2] | outcome [3] | outcome [4] | outcome [5] | outcome [6] | outcome [7] | outcome [8] | outcome [9] | outcome [10] | outcome [11] | outcome [12] | outcome [13] | outcome [14] | outcome [15] | outcome [16] | outcome [17] | outcome [18] | outcome [20]
active: potentiation [19] 77.5%

c1ccc(Nc2nc(N3CCCCC3)nc(N3CCNCC3)n2)cc1
inactive: outcome [1] | outcome [2] | outcome [3] | outcome [4] | outcome [5] | outcome [6] | outcome [7] | outcome [8] | outcome [9] | outcome [10] | outcome [11] | outcome [12] | outcome [13] | outcome [14] | outcome [16] | outcome [17]
active: potentiation [15] 44.6%
